Source: PubChem (National Center for Advancing Translational Sciences (NCATS))
Rows were chosen to be rich in hits. Some 2.7% of all compounds tested hit in one or more screens of this group.
gsp antag: antagonists of gsp mutant (McCune-Albright syndrome) | gsp-mutant cells, cAMP HTRF, 30 min | Potency, µM (titrated, usually from 76.9 µM), for inactives: top-dose activity change, negative = inhibition, usual class: inhibitors | hit rate 0.4% among 340,000 | AID 624288; calls by dose curve; cell line not stated here;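 note: intracellular cAMP measured with PDE inhibitor Ro 20-1724 present during compound exposure; potency is the fitted concentration of half-maximal effect; % is set by controls: 0 for no effect and ±100 for the full control effect; nearly all actives have a fitted effect of over 65% in size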
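Cells, 2000/well, grown 16–24 h in DMEM 10% FBS with 0.5 mg/ml G418, then compounds plus […] (300 uM addition stock), 30 min at 37C. cAMP read by HTRF (cAMP-d2 and anti-cAMP antibody-K in lysis buffer) after 30 min RT.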
Akt phos inh: blocks phosphorylation of Akt. Neuro2A IGF-stimulated pAkt S473 HTRF, 20 min; active compounds read low. activity change, % for hits at 50 µM. hit rate 0.32% among 360,000. AID 651550; in the data active = activity change below about -80%; inconclusive = mostly about -51% to -80%; note: % is set by controls: 0 for no effect and ±100 for the full control effect
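Neuro2A cells in DMEM with 0.5% FBS, overnight at 37 deg C, given compound at single 50 µM final, then IGF (6 nM final) for 20 min at 37 deg C. Lysed; phospho-Akt Ser473 by HTRF after 24 h, 665/615 ratio.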
RXFP1 ag: RXFP1 (human) receptor agonism | Q9HBX9 | HEK293T-RXFP1 cAMP TR-FRET, 30 min; response scale: percent of porcine relaxin response, buffer zero | Potency, µM (top dose mostly 57.5 µM), for the others: top-dose activation, actives largely listed as activators | hit rate 0.3% among 370,000; active = well fitted activation curve with a large enough effect; inconclusive = small, poorly fitted or top-dose-only effect; note: potency is the fitted concentration of half-maximal effect; % is set by controls: 0 for no effect and ±100 for the full control effect; nearly all actives have a fitted effect of over 60% in size
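HEK293 cells stably expressing RXFP1, treated 30 min at 37C with compounds plus PDE4 inhibitor Ro 20174; cAMP measured by HTRF TR-FRET. Normalized to buffer and 29 nM porcine relaxin; EC50 by Hill fit.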
ClpP mod: qHTS Assay for Activators of ClpP | ATP-dependent Clp protease proteolytic subunit (Bacillus subtilis (strain 168)), P80244 | purified B. subtilis ClpP, FRET peptide cleavage, 20 min | Potency, µM (highest dose often 57.5 µM), for inactives: top-dose activity change, negative = active | hit rate 1.9% among 340,000; active = well fitted falling curve with a large enough effect; inconclusive = small, poorly fitted or top-dose-only effect; inactive = no such curve, though single readings can be large or run the other way; note: potency is the fitted concentration of half-maximal effect; the source files actives as falling curves though it sought activators and does not explain the sign; nearly all actives have a fitted effect of over 65% in size
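FRET quenching reversal measured ClpP activation: 10 microg/mL B. subtilis ClpP at pH 8 with the FRET-FV decapeptide, read at 430 nm after 320 nm excitation. The 20-min minus 0-min signal was scaled between DMSO/no-enzyme wells and ADEP (5.8 microM final).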
gsp agonist: gsp mutant agonism; gsp mutant cells, cAMP HTRF, 30 min; Potency, µM (series often up to 76.9 µM), without a hit: at the top dose activation (cAMP increase), actives largely listed as activators; hit rate 0.13% among 340,000; AID 624287; active = well fitted activation curve with a large enough effect; inconclusive = small, poorly fitted or top-dose-only effect, or another doubt; inactive = no such curve, though single readings can be large or run the other way; cell line not stated here;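 note: phosphodiesterase inhibitor Ro 20-1724 added with compounds to block cAMP breakdown; potency is the fitted concentration of half-maximal effect; nearly all actives have a fitted effect of over 60% in size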
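Cells stably selected in G418 were plated at 2000/well, grown 16-24 hr, then given compounds in DMSO with the PDE inhibitor […] (300 uM solution added) for 30 min at 37C; cAMP was read by HTRF.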
RXFP1 antag: antagonists of human relaxin receptor RXFP1 | Q9HBX9 | HEK293-RXFP1, relaxin-stimulated cAMP HTRF, 30 min; active compounds read low | hit rate 0.59% among 350,000 | activity change, negative = inhibition, % at 57.5 µM;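 active = activity change of -60% or lower, but not beyond a set lower limit; inconclusive = change between -60% and -40%, or beyond the set limit; inactive = change above -40%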; note: % is set by controls: 0 for no effect and ±100 for the full control effect
* = called active by the depositor; [ ] = another dose, or the depositor's remark.

What do the screens show for `CCOC(=O)c1c(NC(=O)c2c(N)n(CCCOC)c3nc4ccccc4nc23)sc2c1CCCC2`?
gsp antag: 2%; Akt phos inh: inactive; RXFP1 ag: 2%; ClpP mod: -10%; gsp agonist: 7%; RXFP1 antag: -11

How did C#CC1(O)CCC2C3CCC4=CC(=O)CCC4=C3C=CC21C (configuration not stated) do in these assays?
gsp antag: -23%; Akt phos inh: inactive; ClpP mod: 28µM*; gsp agonist: 3%; RXFP1 antag: -4

Results for CCCCNC(=O)c1c(N)n(Cc2ccc3c(c2)OCO3)c2nc3ccccc3nc12 ?
gsp antag: 38%; Akt phos inh: inactive; RXFP1 ag: 1%; ClpP mod: 10µM*; gsp agonist: -15%; RXFP1 antag: -5

What do the screens show for `Cc1ccc(/C=C2/C(=O)NC(=O)N(CCc3ccc(F)cc3)C2=O)o1`?
gsp antag: 3%; Akt phos inh: inactive; RXFP1 ag: 4%; ClpP mod: 1%; gsp agonist: 2%; RXFP1 antag: -73*

Results for Cc1cc(OCC(=O)NCC(O)c2ccccc2)c2c3c(c(=O)oc2c1)CCCC3 (configuration not stated) ?
gsp antag: -11%; Akt phos inh: inactive; RXFP1 ag: 2%; ClpP mod: 4%; gsp agonist: -14%; RXFP1 antag: 14

How did CC[C@H](OC(C)=O)C(C[C@H](C)NC)(c1ccccc1)c1ccccc1 do in these assays?
RXFP1 antag: -22

Results for CCc1ccccc1NC(=O)C(CC)Oc1ccccc1-c1nnc(-c2ccccc2)o1 (configuration not stated) ?
RXFP1 ag: 1%; ClpP mod: inconclusive

How did CC(C)OC(=O)c1c(N)n(CC2CCCO2)c2nc3ccccc3nc12 (configuration not stated) do in these assays?
gsp antag: -21%; Akt phos inh: inactive; RXFP1 ag: 4%; ClpP mod: -8%; gsp agonist: -10%; RXFP1 antag: -5

How did O=C(NCc1ccccc1)c1cccc(Nc2nc3ccccc3n3nnnc23)c1 do in these assays?
RXFP1 ag: inconclusive; ClpP mod: inconclusive; RXFP1 antag: 2

How did c1ccc(N2CCNCC2)cc1 do in these assays?
RXFP1 antag: 17

How did O=c1[nH]c(=O)n(-c2cccc(Cl)c2)c(O)c1C=NCCCN1CCOCC1 do in these assays?
gsp antag: 4%; Akt phos inh: inactive; RXFP1 ag: 0%; ClpP mod: -4%; gsp agonist: -1%; RXFP1 antag: -10

Results for CCC1(CC)C(=N)N(C)C(=O)NC1=O ?
gsp antag: 3%; Akt phos inh: inactive; RXFP1 ag: -1%; ClpP mod: 16µM*; gsp agonist: 23%[15.4 µM]; RXFP1 antag: -3

Results for COC(=O)C(C)Oc1cc(C)cc2oc(=O)c3c(c12)CCCC3 (configuration not stated) ?
gsp antag: 1%; Akt phos inh: inactive; RXFP1 ag: 3%; ClpP mod: 25µM*; gsp agonist: 0%; RXFP1 antag: 11

How did COc1cc(CC(C)N)c(OC)cc1C (configuration not stated) do in these assays?
RXFP1 antag: -6

Results for CCOC(=O)C(C)Oc1cc(C)cc2oc(=O)c3c(c12)CCCC3 (configuration not stated) ?
gsp antag: 1%; Akt phos inh: inactive; RXFP1 ag: 3%; ClpP mod: 16µM*; gsp agonist: 8%; RXFP1 antag: -7

How did CO/C=C(/C(=O)OC)c1ccccc1Oc1cc(Oc2ccccc2C#N)ncn1 do in these assays?
RXFP1 antag: -28

How did CN(CC(=O)Nc1cccc(F)c1)CC(=O)Nc1cccc(S(=O)(=O)N(C)c2ccccc2)c1 do in these assays?
gsp antag: 50µM*; Akt phos inh: inactive; ClpP mod: 1%; gsp agonist: -1%[15.4 µM]; RXFP1 antag: -9

What do the screens show for `CN(C)C(=O)Oc1ccc(-c2cn3cc(C(F)(F)F)ccc3n2)cc1`?
gsp antag: -11%; Akt phos inh: inactive; RXFP1 ag: 3%; ClpP mod: 10µM*; gsp agonist: 17%; RXFP1 antag: 6

How did C1CN2CCC1CC2 do in these assays?
RXFP1 antag: -8
